Source: PubChem BioAssay
A selection: hits, their analogues and other compounds. The true share with any hit is near 5%.
Caspase-1 inhib: allosteric or competitive inhibitors of human caspase-1. P29466. Caspase-1 enzyme, Ac-WEHD-AFC fluorogenic rate. Potency, µM (series often up to 57.5 µM), hits mostly inhibitors. actives 0.03% (n = 75,000). AID 900
Target sequence (P29466 120-297 limits assumed): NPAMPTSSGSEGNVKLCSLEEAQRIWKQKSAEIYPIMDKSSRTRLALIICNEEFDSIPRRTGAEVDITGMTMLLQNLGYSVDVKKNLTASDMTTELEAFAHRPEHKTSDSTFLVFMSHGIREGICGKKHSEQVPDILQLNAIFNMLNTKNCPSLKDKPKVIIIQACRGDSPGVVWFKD
Target sequence (P29466 317-404 limits assumed): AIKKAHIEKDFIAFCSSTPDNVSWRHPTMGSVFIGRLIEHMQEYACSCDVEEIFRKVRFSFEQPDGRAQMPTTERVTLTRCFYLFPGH
HEK293 cAMP ctrl: raises cAMP in parental HEK293 cells, TSHR agonist counter-screen | parental HEK293 CNG cAMP sensor, membrane potential fluorescence | Potency, µM (doses to about 57.1 µM), hits mostly activators | actives 2.5% (n = 73,000) | AID 938; further: nearly all actives have a fitted effect of over 55% in size
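Counterscreen for endogenous-receptor signalling: CNG-channel HEK 293 cells report cAMP rise by membrane depolarization. After 60 min dye equilibration with 100 uM RO 20-1724, compounds incubated 30 min before bottom-read fluorescence at 590 nm.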
TSHR ag: agonists of human thyroid stimulating hormone receptor; P16473; HEK293-CNG-TSHR cells (CNG channel as cAMP sensor), membrane potential dye, cAMP; Potency, µM (doses to about 57.1 µM), hits mostly activators; actives 0.48% (n = 73,000); AID 926; active means well fitted activation curve with a large enough effect in the main read-out, with a control signal flat, not every such curve was filed as active; inconclusive means small, poorly fitted or top-dose-only effect, or a change in a side signal; inactive means no such curve, though single readings can be large or run the other way; reference of the percent scale not stated here;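 further: the control signal comes from parental cells without the receptor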
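HEK 293 cells stably expressing TSHR and a cAMP-gated CNG channel; parental CNG-only cells as counterscreen. Cells preloaded 60 min with membrane potential dye plus 100 uM RO 20-1724, then compound 30 min; fluorescence read at 590 nm.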
Casp7 inh: caspase-7 (human) inhibition, allosteric or competitive. P55210. recombinant caspase-7, Ac-DEVD-AFC fluorescence rate. Potency, µM (series often up to 57.5 µM), hits mostly inhibitors. actives 0.02% (n = 75,000). AID 889; active means well fitted inhibition curve with a large enough effect in the main read-out, with a control signal flat, not every such curve was filed as active; inconclusive means small, poorly fitted or top-dose-only effect, or a change in a side signal
Target sequence (P55210 24-198 limits assumed): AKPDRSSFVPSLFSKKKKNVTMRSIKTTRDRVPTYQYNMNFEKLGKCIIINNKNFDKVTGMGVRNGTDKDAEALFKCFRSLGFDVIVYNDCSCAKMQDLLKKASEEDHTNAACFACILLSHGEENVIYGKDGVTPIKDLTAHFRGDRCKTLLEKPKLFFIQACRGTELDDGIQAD
Target sequence (P55210 207-303 limits assumed): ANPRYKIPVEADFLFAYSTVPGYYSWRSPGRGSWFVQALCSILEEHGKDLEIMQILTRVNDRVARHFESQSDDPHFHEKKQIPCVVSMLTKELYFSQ
USP2a inhib: inhibitors of human ubiquitin-specific protease USP2a; O75604; USP2a enzymatic assay, qHTS inhibition; Potency, µM (series often up to 38.3 µM), actives largely listed as inhibitors; actives 0.1% (n = 60,000); further: nearly all actives have a fitted effect of over 60% in size
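USP2 core (20 nM final) was preincubated with compound for 30 min at RT in 20 mM Tris-HCl pH 8.0, 2 mM CaCl2, 2 mM beta-mercaptoethanol; Ub-PLA2 (20 nM) plus NBD C6-HPC (20 uM) then added, fluorescence read after 2.5 h.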
CRE-bla Fsk: CRE-bla signaling modulation under forskolin stimulation | CHO CRE-bla reporter (cAMP response element driving beta-lactamase), forskolin EC10, beta-lactamase ratio | Potency, µM (top dose mostly 38.2 µM), usual class: activators | actives 2.5% (n = 71,000) | AID 662; active means well fitted activation curve with a large enough effect in the signal ratio, with a control signal flat, not every such curve was filed as active; inconclusive means small, poorly fitted or top-dose-only effect, or effect the other way, or a change in a side signal; the % refers to the signal ratio
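Modulation of forskolin signalling: compounds in titration series added with EC10 NKH 477 to CHO cells carrying a CRE-driven beta-lactamase reporter, 3 h, 37C. CCF4 FRET ratio (460/530 nm, ex 405 nm) gives %activity and AC50.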
Of the large screens only hits and unclear results are named; the others gave an inactive call. Unless noted, the call rests on the fitted dose curve; in most records, active means well fitted curve in the direction sought with a large enough effect; inconclusive means small, poorly fitted or top-dose-only effect, or another doubt; inactive means no such curve, though single readings can be large; an effect the other way counts as inactive or inconclusive.

NCc1ccc(C(=O)O)cc1	none (no result: USP2a inhib)
CC(C)CO/N=C1/C[C@@H](O)[C@@H](O)[C@@H]2[C@@H]3C(=O)N(Cc4ccccc4)C(=O)[C@H]3CC[C@H]12	HEK293 cAMP ctrl inconclusive, TSHR ag inconclusive (no result: USP2a inhib, CRE-bla Fsk)
CN(C)C(=O)c1ccc(-c2nc(Nc3ccncc3)c3ccccc3n2)cc1	CRE-bla Fsk 12.6µM
Cc1ccc(Cn2nnc3c(=O)n(Cc4cc(C)ccc4C)cnc32)cc1	HEK293 cAMP ctrl 3.2µM, TSHR ag inconclusive, CRE-bla Fsk inconclusive
COCCn1c(SCc2csc(-c3ccccc3)n2)nc2ccccc21	HEK293 cAMP ctrl 31.6µM, TSHR ag inconclusive, CRE-bla Fsk 2.51µM
O=C(NCC(c1cccnc1)N1CCOCC1)c1ccc2c(c1)OCO2 (stereo unspecified)	none
O=C1c2oc3ccccc3c(=O)c2C(c2cccc(Br)c2)N1Cc1ccco1 (stereo unspecified)	HEK293 cAMP ctrl 12.6µM, TSHR ag inconclusive
CC(C)=CCC/C(C)=C/CO/N=C1/[C@H]2O[C@@H]2[C@@H](O)[C@H]2[C@H]1CCn1c(=O)n(-c3ccccc3)c(=O)n12	none (no result: USP2a inhib, CRE-bla Fsk)
Cc1cc(=O)[nH]c(/N=C(\N)Nc2ccc(Cl)cc2)n1	none (no result: USP2a inhib)
C=C[C@@]1(C)C=C2CC[C@@H]3[C@](C)(CCC[C@@]3(C)C(=O)O)[C@H]2CC1	CRE-bla Fsk inconclusive (no result: Caspase-1 inhib, Casp7 inh, USP2a inhib)
COc1ccc2cc(C(=O)CCC(=O)O)ccc2c1	none (no result: USP2a inhib)
CC(C)CCn1nnnc1C(c1ccc(F)cc1)N1CCN(C(=O)c2ccco2)CC1 (stereo unspecified)	none
N#Cc1c2c(c(N3CCN(c4ccccn4)CC3)n3c1nc1ccccc13)CCC2	CRE-bla Fsk inconclusive
COc1cccc(C2CC(C(F)(F)F)n3ncc(C(=O)NCC4CCCO4)c3N2)c1 (stereo unspecified)	none (no result: USP2a inhib)
COc1ccc(C(=O)[C@H](Br)[C@H](Br)C(=O)O)cc1	none (no result: USP2a inhib)
CC(C)N(Cc1nc(-c2ccc(Cl)cc2)no1)C(=O)CCC1CCCC1	HEK293 cAMP ctrl 20µM, TSHR ag inconclusive (no result: USP2a inhib)
Cc1ccc2nc3c(cc(C(N)=S)c(=N)n3CCCOC(C)C)c(=O)n2c1	Casp7 inh inconclusive, CRE-bla Fsk 10µM (no result: Caspase-1 inhib)
COC(=O)c1c(C#N)c(N)nc2c1CCC2	Casp7 inh inconclusive, CRE-bla Fsk 2µM (no result: Caspase-1 inhib)
O=c1[nH]c(=O)n(C2CCCCCC2)c(O)c1C=NCc1ccc(F)cc1	CRE-bla Fsk 12.6µM (no result: TSHR ag)
c1ncc(-c2ccoc2)c(NC2CC2)n1	HEK293 cAMP ctrl 3.98µM, TSHR ag inconclusive
CCC(C)(C(=O)NC1CCCCC1)N(Cc1ccco1)C(=O)c1ccc2c(c1)OCO2 (stereo unspecified)	HEK293 cAMP ctrl 7.94µM, TSHR ag inconclusive
COc1ccc(C)cc1NC(=O)c1ccc2c(c1)OCO2	HEK293 cAMP ctrl inconclusive, TSHR ag inconclusive
CCC/C=C(\CCC)C(NC(=O)C(C)(C)C)c1ccc(C(=O)OC)cc1 (stereo unspecified)	HEK293 cAMP ctrl 16µM, TSHR ag inconclusive (no result: USP2a inhib)
O=C(O)Cn1c(=O)oc2cc(S(=O)(=O)NC3CCCCC3)ccc21	none (no result: USP2a inhib)
COc1ccc(CNc2nc(-c3ccc(N(C)C)cc3)nc3ccccc23)c(OC)c1	USP2a inhib inconclusive, CRE-bla Fsk inconclusive
CCCCNc1nc(SC)nc2nc[nH]c12	CRE-bla Fsk inconclusive (no result: USP2a inhib)
CN(Cc1ccco1)c1ncnc2ccc(-c3cccc(NS(C)(=O)=O)c3)cc12	HEK293 cAMP ctrl inconclusive, TSHR ag inconclusive, CRE-bla Fsk 1.26µM
C[C@@]12CCC(=O)C=C1CC[C@H]1[C@@H]2[C@@H](O)C[C@]2(C)[C@@H]1CC[C@@]2(O)C(=O)COC(=O)C1CCCC1	none (no result: USP2a inhib)
CN(C)c1ncnc2ccc(-c3ccoc3)cc12	none
O=C(CSc1nc2ccccc2c(=O)n1-c1ccccc1)NCc1ccco1	HEK293 cAMP ctrl 25µM, TSHR ag inconclusive
CCOC(=O)c1cnc(-n2nc(C)cc2C)nc1NC(C)c1ccccc1 (stereo unspecified)	HEK293 cAMP ctrl 25µM, TSHR ag inconclusive
COc1ccc2[nH]c(=O)c(CN(Cc3cccs3)Cc3nnnn3C(C)(C)C)cc2c1	HEK293 cAMP ctrl inconclusive, TSHR ag inconclusive, CRE-bla Fsk inconclusive (no result: USP2a inhib)
CCOC(=O)c1c(CN2CCCCC2)n(C)c2cc(Br)c(O)c(CN(C)C)c12	none (no result: USP2a inhib)
CN(Cc1ccco1)c1nc(-c2ccoc2)nc2ccccc12	HEK293 cAMP ctrl 15.8µM, TSHR ag inconclusive, CRE-bla Fsk inconclusive
CCOC(=O)C1=C(C)NC(=O)NC1C1CC=CCC1 (stereo unspecified)	none
COC(=O)[C@@]1(Cc2ccccc2)[C@H]2c3cc(C(=O)N4CCCC4)n(CCSCCO)c3C[C@H]2CN1C(=O)c1ccccc1	HEK293 cAMP ctrl inconclusive, TSHR ag inconclusive, CRE-bla Fsk inconclusive (no result: USP2a inhib)
CCN(CC)CCCC(C)NC(=O)c1ccc(-n2c(=O)c(=O)[nH]c3ccccc32)cc1 (stereo unspecified)	none (no result: USP2a inhib, CRE-bla Fsk)
CCCCn1c(NCCC)nc2c1c(=O)[nH]c(=O)n2C	CRE-bla Fsk 2.51µM
O=C1c2c(O)ccc([N+](=O)[O-])c2C(=O)c2c([N+](=O)[O-])ccc(O)c21	TSHR ag inconclusive, CRE-bla Fsk inconclusive (no result: USP2a inhib)
Nc1ncnc2c1nc(Sc1ccc(Cl)cc1)n2[C@@H]1O[C@H]2COP(=O)(O)O[C@@H]2[C@H]1O	CRE-bla Fsk inconclusive
CC1=CC(=O)CC(C)(C)[C@@]1(O)/C=C\C(C)=C\C(=O)O	none (no result: Caspase-1 inhib, Casp7 inh, USP2a inhib)
O=C1c2c(O)cc(O)cc2O[C@@H](c2ccc(O)c(O)c2)[C@H]1O	none
C/C=C/Cn1c(SCc2ccc(Cl)cc2)nc2c1c(=O)[nH]c(=O)n2C	HEK293 cAMP ctrl 25.1µM, TSHR ag inconclusive, CRE-bla Fsk 2µM
C[C@@]1(C(=O)O)NCCc2cc(O)c(O)cc21	Casp7 inh inconclusive, CRE-bla Fsk inconclusive (no result: Caspase-1 inhib, USP2a inhib)
COc1cccc(-n2nnc3c(=O)n(Cc4cccc(C)c4)cnc32)c1	CRE-bla Fsk 10µM (no result: USP2a inhib)
COc1ccccc1Nc1nc(N)nc(CSc2nc(C)cc(C)n2)n1	CRE-bla Fsk 10µM
CCOC(=O)Nc1sc(C(=O)N(CC)CC)c(C)c1C(=O)OCC	CRE-bla Fsk 3.98µM (no result: TSHR ag)
Nc1ccc(N=Nc2c(S(=O)(=O)O)cc3ccccc3c2S(=O)(=O)O)cc1	none (no result: USP2a inhib)
CCOC(=O)c1c(NC(=O)C(F)(OC)C(F)(F)F)sc2c1CCN(C)C2 (stereo unspecified)	HEK293 cAMP ctrl inconclusive, TSHR ag inconclusive, Casp7 inh inconclusive, CRE-bla Fsk 10µM (no result: Caspase-1 inhib)
COc1ccc(C#CC2C=CC(Oc3cc(C)cc(C)c3)C(CO)O2)cc1 (stereo unspecified)	none (no result: USP2a inhib, CRE-bla Fsk)
CCC(=O)Nc1nonc1-c1nc2ccccc2n1CC(C)C	HEK293 cAMP ctrl 25µM, TSHR ag inconclusive
c1ccc(-c2ccc(-c3ccc(C4=NCCN4)cc3)o2)cc1	Caspase-1 inhib inconclusive, Casp7 inh inconclusive, CRE-bla Fsk 0.5µM (no result: USP2a inhib)
N#CCCCSc1nnc(-c2ccc(Cl)cc2)n1-c1ccccc1	HEK293 cAMP ctrl 25µM, TSHR ag inconclusive
CC(C)Nc1nc(NC(C)C)nc(N(C)C(N)=O)n1	CRE-bla Fsk 10µM
